ChEMBL document CHEMBL1157539, “Thousands of chemical starting points for antimalarial lead identification” (Nature, 2010)
Values joined by “and” are separate entries in the source; they are usually repeats but may differ in a detail not shown here. Identical values can stand only once.

tested on: Plasmodium falciparum; assay: GSK_TCMDC: Inhibition of Plasmodium falciparum 3D7 in whole red blood cells, using parasite LDH activity as an index of growth. Test compounds present at 2uM; assay type: functional

With `O=C(/C=C/c1ccc(Cl)c(Cl)c1)NC1CCC(CN2CCC(c3c[nH]c4cc(C(F)(F)F)ccc34)CC2)CC1` (configuration not stated) the Inhibition was 100% and 98%.

Point of comparison: `Cl.c1ccc2c(NCCCCCCNc3c4c(nc5ccccc35)CCCC4)c3c(nc2c1)CCCC3`, Inhibition 100%. Against it:
- COC(=O)/C=C/C(=O)N[C@@H]1CC[C@@]2(O)[C@H]3Cc4ccc(O)c5c4[C@@]2(CCN3CC2CC2)[C@H]1O5.Cl — lower, 95%
- CN1CC=C(c2c[nH]c3ccc(C(=O)c4nccs4)cc23)CC1 — lower, 89%
- CC(C)CNCc1ccc(-c2ccc(CN(C(=O)Nc3ccccc3)C3CCN(Cc4ccccc4)CC3)cc2)cc1.O=C(O)C(F)(F)F — the same, 100%

tested on: Plasmodium falciparum; assay: GSK_TCMDC: Inhibition of Plasmodium falciparum Dd2 in whole red blood cells, using parasite LDH activity as an index of growth. Test compounds present at 2uM; assay type: functional

Point of comparison: `CC(=O)N(Cc1ccccc1-c1cccc(CNCc2ccc3c(c2)OCO3)c1)C1CCN(Cc2ccccc2)CC1.O=C(O)C(F)(F)F`, Inhibition 44%. Against it:
- C=C[C@H]1CN2CC[C@H]1C[C@H]2[C@H](O)c1cc(/C=C/c2ccc(F)cc2)nc2ccc(OC)cc12.Cl — higher, 99%
- Fc1ccc(N(c2nc(-c3cc(F)cc(C(F)(F)F)c3)cs2)C2CCNCC2)cc1.O=C(O)C(F)(F)F — lower, 10%
- CN(c1cc(NC(=O)c2ccc(F)cc2)ccn1)C1CCN(Cc2cccc(C#N)c2)CC1.O=C(O)C(F)(F)F — higher, 83%
- CS(=O)(=O)Nc1ccc2[nH]cc(C3CC4CCC(C3)N4CC3CCC(NC(=O)/C=C/c4ccc(Cl)c(Cl)c4)CC3)c2c1 (configuration not stated) — higher, 50%
- Cc1[nH]c2c(C)cc(NS(C)(=O)=O)cc2c1C1CCN(CC2CCN(C(=O)/C=C/c3ccc(Cl)c(Cl)c3)CC2)CC1 — higher, 99%
- Cl.Fc1ccc2[nH]cc(CCN3CCC(CNCc4ccccc4)CC3)c2c1 — higher, 94%
- O=C(O)/C=C\C(=O)O.OC1(c2ccc(Cl)c(C(F)(F)F)c2)CCN(CCOC2c3ccccc3CSc3ccc(Cl)cc32)CC1 (configuration not stated) — higher, 58%
- Br.CC[C@H]1CN2CC[C@H]1C[C@H]2[C@H](O)c1ccnc2ccc(C#N)cc12 — higher, 55%
- CN(C(=O)OCc1ccccc1)C1CCC(CCN2CCC3(CC2)C(=O)NCN3c2cccc(C(F)(F)F)c2)(c2ccccc2)CC1 (configuration not stated) — higher, 72%
- CC[C@H]1CN2CC[C@H]1C[C@H]2[C@H](O)c1cc(N2CCC3CCCCC3C2)nc2ccc(OC)cc12 (some centres not stated) — higher, 99%
- O=C(/C=C/c1cc(C(F)(F)F)ccc1F)N1CCC(CN2CCC(c3c[nH]c4ccccc34)CC2)CC1 — lower, 14%
- COc1cc(CN2CCN(c3ccnc(N(C)C4CCN(C)CC4)n3)CC2)cc(Cl)c1O — higher, 63%
- COc1cccc(C(=O)C2CC2CN2CC=C(c3c[nH]c4cccc(Br)c34)CC2)c1 (configuration not stated) — higher, 85%
- COCCSc1ccc(CC(C)NCC(O)c2cccc(Cl)c2)cc1.Cl (configuration not stated) — higher, 73%
- CN1CC(c2ccc(Cl)c(Cl)c2)OC1=N.I (configuration not stated) — lower, 3%
- CCCCCC(C)C(C)c1cc(O)c2c(c1)OC1(C(C)C)CC(O)C(C)C2C1 (configuration not stated) — higher, 87%
- CCC(C)(C)NC(C)C(O)c1ccc(C(F)(F)F)cc1.Cl (configuration not stated) — higher, 90%
- CC1CN=C(Nc2ncc(Cl)cc2Cl)N1.Cl (configuration not stated) — lower, 3%
- O=C(/C=C/C=C/c1ccccc1)NC1CCC(CN2CCC(c3c[nH]c4ccccc34)CC2)CC1 (configuration not stated) — higher, 66%
- O=C(NC1CCC(CN2CCC(c3c[nH]c4ccccc34)CC2)CC1)c1ccc(-c2cc(C(F)(F)F)ccc2Cl)o1 (configuration not stated) — lower, 34%
- CCC1=C[C@@H]2CN(C1)Cc1c([nH]c3ccccc13)[C@@](C(=O)OC)(c1cc3c(cc1OC)N(C)[C@H]1[C@@](O)(C(=O)OC)[C@H](O)[C@]4(CC)C=CCN5CC[C@]31[C@@H]54)C2.O=S(=O)(O)O — higher, 99%
- CC[C@H]1CN2CC[C@@H]1C[C@@H]2[C@@H](O)c1cc(-c2ccc(F)cc2)nc2ccc(OC)cc12.Cl — higher, 64%
- COc1ccc(C(=O)c2ccc3[nH]cc(C4=CCN(C)CC4)c3c2)cc1 — higher, 55%
- CC(C)CNCc1cccc(-c2ccc(CN(C(=O)NC3CCCCC3)C3CCN(Cc4ccccc4)CC3)cc2)c1.O=C(O)C(F)(F)F — higher, 51%
- N=C(N)NC(=O)Nc1ccc([N+](=O)[O-])c(Cl)c1 — lower, 12%
- O=C(/C=C/c1ccc(Cl)c(Cl)c1)N1CCC(CN2C3CCC2CC(c2c[nH]c4ccccc24)C3)CC1 (configuration not stated) — higher, 66%
- O=C(NC1CCC(N2CCC3(CC2)C(=O)NCN3c2ccccc2)CC1)c1cc2ccccc2[nH]1 (configuration not stated) — lower, 40%
- Cc1c(C(=O)N[C@@H](C)c2ccccc2)c2cc(O)c(Br)cc2n1C1CCCCC1 — higher, 95%
- COC(=O)/C=C/C(=O)N[C@@H]1CC[C@@]2(O)[C@H]3Cc4ccc(O)c5c4[C@@]2(CCN3CC2CC2)[C@H]1O5.Cl — higher, 66%
- CN1CC=C(c2c[nH]c3ccc(C(=O)c4nccs4)cc23)CC1 — higher, 73%
- CC(C)CNCc1ccc(-c2ccc(CN(C(=O)Nc3ccccc3)C3CCN(Cc4ccccc4)CC3)cc2)cc1.O=C(O)C(F)(F)F — higher, 61%
- Cl.c1ccc2c(NCCCCCCNc3c4c(nc5ccccc35)CCCC4)c3c(nc2c1)CCCC3 — higher, 51%

`O=C(Nc1cc(C(F)(F)F)cc(C(F)(F)F)c1)NC1CCC(CN2CCC(c3c[nH]c4ccccc34)CC2)CC1` (configuration not stated) was tested, and the Inhibition was 98% and 72%.
In the case of `C#CCOc1ccc(CC(C)NCC(O)c2cccc(C(F)(F)F)c2)cc1` (configuration not stated), the Inhibition is reported as 84% and 74%.
With `O=C(/C=C/c1ccccc1Cl)NC1CCC(CN2CCC(c3c[nH]c4ccccc34)CC2)CC1` (configuration not stated) the Inhibition was 51% and 35%.
`O=C(/C=C/c1ccc(Cl)c(Cl)c1)NC1CCC(CN2CCC(c3c[nH]c4cc(C(F)(F)F)ccc34)CC2)CC1` (configuration not stated) was tested, and the Inhibition was 38% and 85%.
